{
  "source": "ChEMBL document CHEMBL1961873",
  "about": "“Compounds: GSK PKIS; Assays: Nanosyn kinase panel” (2012)",
  "key": {"[1]": {"target": "T1, Inhibitor of nuclear factor kappa-B kinase subunit epsilon (Homo sapiens) (UniProt Q14164)", "T1 sequence (whole entry)": "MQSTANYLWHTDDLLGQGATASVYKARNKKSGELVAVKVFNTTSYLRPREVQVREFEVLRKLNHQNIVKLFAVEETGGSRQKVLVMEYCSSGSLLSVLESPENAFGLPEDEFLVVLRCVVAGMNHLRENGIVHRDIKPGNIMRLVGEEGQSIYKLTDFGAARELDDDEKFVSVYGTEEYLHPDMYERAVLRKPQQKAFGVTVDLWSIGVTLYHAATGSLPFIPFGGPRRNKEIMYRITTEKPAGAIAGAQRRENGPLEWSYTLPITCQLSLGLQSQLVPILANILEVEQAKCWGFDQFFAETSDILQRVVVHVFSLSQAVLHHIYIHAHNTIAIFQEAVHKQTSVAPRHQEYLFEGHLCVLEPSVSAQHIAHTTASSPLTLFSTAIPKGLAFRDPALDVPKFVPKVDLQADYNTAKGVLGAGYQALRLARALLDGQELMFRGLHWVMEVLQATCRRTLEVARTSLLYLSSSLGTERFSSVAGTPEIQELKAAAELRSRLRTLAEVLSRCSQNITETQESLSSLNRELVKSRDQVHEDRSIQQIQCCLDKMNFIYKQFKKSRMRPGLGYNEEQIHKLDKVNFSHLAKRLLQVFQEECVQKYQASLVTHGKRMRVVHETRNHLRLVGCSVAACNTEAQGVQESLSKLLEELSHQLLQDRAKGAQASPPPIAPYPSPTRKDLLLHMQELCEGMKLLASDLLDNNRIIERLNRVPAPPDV", "conditions": "at 1 µM"}, "[2]": {"target": "T2, Serine/threonine-protein kinase Nek1 (Homo sapiens) (UniProt Q96PY6)", "T2 sequence (whole entry)": "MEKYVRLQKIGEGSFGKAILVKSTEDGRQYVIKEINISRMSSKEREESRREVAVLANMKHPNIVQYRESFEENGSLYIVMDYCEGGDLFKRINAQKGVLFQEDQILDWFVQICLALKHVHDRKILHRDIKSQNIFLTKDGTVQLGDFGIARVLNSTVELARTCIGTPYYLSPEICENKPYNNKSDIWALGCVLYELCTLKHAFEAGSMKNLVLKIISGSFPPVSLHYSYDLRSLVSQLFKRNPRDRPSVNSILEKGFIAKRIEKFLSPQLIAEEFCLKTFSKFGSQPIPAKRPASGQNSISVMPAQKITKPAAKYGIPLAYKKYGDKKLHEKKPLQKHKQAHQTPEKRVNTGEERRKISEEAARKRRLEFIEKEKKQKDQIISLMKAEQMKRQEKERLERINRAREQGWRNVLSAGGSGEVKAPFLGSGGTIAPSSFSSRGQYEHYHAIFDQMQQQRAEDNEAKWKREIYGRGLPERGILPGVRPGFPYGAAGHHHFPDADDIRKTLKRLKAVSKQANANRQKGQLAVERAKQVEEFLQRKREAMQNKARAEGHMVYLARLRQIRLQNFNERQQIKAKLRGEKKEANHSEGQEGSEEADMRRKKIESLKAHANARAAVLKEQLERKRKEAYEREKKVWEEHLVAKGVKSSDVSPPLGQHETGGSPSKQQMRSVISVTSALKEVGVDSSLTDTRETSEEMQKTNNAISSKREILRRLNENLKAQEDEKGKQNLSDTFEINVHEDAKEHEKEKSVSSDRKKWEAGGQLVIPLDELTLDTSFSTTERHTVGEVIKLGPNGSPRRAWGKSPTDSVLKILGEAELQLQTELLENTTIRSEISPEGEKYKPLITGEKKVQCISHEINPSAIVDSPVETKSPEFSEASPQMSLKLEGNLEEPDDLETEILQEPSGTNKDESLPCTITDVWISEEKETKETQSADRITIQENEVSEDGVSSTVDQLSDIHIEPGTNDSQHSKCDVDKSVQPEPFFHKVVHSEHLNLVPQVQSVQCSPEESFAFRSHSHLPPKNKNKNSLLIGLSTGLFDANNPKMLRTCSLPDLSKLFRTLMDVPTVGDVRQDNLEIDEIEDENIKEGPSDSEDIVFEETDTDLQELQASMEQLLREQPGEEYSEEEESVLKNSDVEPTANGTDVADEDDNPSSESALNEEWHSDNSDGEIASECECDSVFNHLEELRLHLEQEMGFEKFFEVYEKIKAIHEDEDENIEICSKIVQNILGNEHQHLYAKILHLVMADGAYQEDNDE", "conditions": "at 0.1 µM"}, "[3]": {"target": "T2, Serine/threonine-protein kinase Nek1 (Homo sapiens)", "conditions": "at 1 µM"}, "[4]": {"target": "T3, Serine/threonine-protein kinase Nek2 (Homo sapiens) (UniProt P51955)", "T3 sequence (whole entry)": "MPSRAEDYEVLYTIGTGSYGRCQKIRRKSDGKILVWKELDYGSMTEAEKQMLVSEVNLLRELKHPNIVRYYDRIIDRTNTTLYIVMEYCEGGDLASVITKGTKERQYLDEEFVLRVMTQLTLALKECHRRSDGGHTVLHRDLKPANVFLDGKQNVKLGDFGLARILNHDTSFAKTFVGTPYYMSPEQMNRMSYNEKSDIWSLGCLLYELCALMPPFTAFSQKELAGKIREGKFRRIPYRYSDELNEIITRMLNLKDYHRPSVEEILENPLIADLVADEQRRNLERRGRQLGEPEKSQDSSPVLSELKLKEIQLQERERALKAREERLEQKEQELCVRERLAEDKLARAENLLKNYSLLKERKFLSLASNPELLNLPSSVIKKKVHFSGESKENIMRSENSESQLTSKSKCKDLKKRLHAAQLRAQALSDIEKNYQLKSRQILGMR", "conditions": "at 0.1 µM"}, "[5]": {"target": "T3, Serine/threonine-protein kinase Nek2 (Homo sapiens)", "conditions": "at 1 µM"}, "[6]": {"target": "Serine/threonine-protein kinase Nek6 (Homo sapiens) (UniProt Q9HC98)", "sequence (Q9HC98 whole entry)": "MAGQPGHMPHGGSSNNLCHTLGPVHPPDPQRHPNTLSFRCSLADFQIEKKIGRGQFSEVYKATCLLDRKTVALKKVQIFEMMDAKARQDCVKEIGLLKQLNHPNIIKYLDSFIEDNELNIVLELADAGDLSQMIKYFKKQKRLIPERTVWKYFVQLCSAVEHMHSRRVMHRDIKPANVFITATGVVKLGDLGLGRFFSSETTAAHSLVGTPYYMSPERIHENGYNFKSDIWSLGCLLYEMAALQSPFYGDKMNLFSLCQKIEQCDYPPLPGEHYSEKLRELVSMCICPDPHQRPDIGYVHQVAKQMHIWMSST", "conditions": "at 0.1 µM"}, "[7]": {"target": "Serine/threonine-protein kinase Nek6 (Homo sapiens) (UniProt Q9HC98)", "conditions": "at 1 µM"}, "[8]": {"target": "Serine/threonine-protein kinase Nek7 (Homo sapiens) (UniProt Q8TDX7)", "sequence (Q8TDX7 whole entry, looked up)": "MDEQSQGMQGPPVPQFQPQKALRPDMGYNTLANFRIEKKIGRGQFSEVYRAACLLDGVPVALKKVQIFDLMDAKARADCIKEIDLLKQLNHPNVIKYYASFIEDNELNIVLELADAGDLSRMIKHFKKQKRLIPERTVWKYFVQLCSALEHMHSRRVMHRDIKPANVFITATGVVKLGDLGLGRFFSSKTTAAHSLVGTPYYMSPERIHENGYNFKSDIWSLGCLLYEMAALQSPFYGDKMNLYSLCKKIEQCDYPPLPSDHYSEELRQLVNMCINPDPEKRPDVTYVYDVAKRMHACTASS", "conditions": "at 0.1 µM"}, "[9]": {"target": "Serine/threonine-protein kinase Nek7 (Homo sapiens) (UniProt Q8TDX7)", "conditions": "at 1 µM"}, "[10]": {"target": "T4, Serine/threonine-protein kinase Nek9 (Homo sapiens) (UniProt Q8TD19)", "T4 sequence (whole entry)": "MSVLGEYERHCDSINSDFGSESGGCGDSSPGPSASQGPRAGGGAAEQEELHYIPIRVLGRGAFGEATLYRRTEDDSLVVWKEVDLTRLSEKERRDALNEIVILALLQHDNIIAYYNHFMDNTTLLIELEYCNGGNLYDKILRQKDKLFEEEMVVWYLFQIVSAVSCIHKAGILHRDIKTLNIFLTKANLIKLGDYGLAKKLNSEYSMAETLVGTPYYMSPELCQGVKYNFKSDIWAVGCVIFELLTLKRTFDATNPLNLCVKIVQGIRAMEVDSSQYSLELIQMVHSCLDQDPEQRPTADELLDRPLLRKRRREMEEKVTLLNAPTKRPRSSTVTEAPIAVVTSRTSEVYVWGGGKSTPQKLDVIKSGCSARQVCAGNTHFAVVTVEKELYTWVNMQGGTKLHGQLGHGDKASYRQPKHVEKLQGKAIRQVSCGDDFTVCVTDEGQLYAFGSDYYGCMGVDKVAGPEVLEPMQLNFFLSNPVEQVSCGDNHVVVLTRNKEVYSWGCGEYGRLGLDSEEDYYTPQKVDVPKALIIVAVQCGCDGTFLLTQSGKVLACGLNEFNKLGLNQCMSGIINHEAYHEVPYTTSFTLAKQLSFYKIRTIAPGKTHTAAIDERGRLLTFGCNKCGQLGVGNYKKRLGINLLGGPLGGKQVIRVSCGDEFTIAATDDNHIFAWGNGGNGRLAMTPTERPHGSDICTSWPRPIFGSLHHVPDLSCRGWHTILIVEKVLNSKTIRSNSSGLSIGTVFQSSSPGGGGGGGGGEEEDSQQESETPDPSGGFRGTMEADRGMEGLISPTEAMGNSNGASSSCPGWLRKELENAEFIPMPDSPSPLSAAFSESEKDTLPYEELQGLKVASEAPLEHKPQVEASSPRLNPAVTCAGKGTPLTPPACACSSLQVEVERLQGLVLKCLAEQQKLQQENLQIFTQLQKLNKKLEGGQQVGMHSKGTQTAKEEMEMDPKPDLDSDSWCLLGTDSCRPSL", "conditions": "at 0.1 µM"}},
  "data": [
    {"smiles": "O=C1NC(=O)C(c2ccccc2Cl)=C1Nc1cccc(O)c1", "values": [
      {"measurement": "inhibition", "setting": "[1]", "result": 5.16, "unit": "%"},
      {"measurement": "inhibition", "setting": "[2]", "result": 1.26, "unit": "%"},
      {"measurement": "inhibition", "setting": "[3]", "result": 2.01, "unit": "%"},
      {"measurement": "inhibition", "setting": "[4]", "result": 3.03, "unit": "%"},
      {"measurement": "inhibition", "setting": "[5]", "result": 3.05, "unit": "%"},
      {"measurement": "inhibition", "setting": "[6]", "result": 1.73, "unit": "%"},
      {"measurement": "inhibition", "setting": "[7]", "result": -0.89, "unit": "%"},
      {"measurement": "inhibition", "setting": "[8]", "result": 4.66, "unit": "%"},
      {"measurement": "inhibition", "setting": "[9]", "result": 2.35, "unit": "%"},
      {"measurement": "inhibition", "setting": "[10]", "result": 2.76, "unit": "%"}
    ]}
  ]
}
